Screens deposited in PubChem BioAssay by National Center for Advancing Translational Sciences (NCATS).
Pf Dd2 growth: blocks in vitro growth of P. falciparum Dd2; P. falciparum Dd2 growth, SYBR Green, 72 h; Potency, µM (top dose mostly 28.9 µM), most hits filed as inhibitors; 4.3% of 120,000 active; AID 1347417; active = well fitted inhibition curve with a large enough effect; also: nearly all actives have a fitted effect of over 65% in size
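Infected erythrocytes (Dd2, 0.3% parasitemia, 2.5% hematocrit final) are added to compound in RPMI-1640/Albumax II medium, grown 72 h at 37C in low oxygen, then lysed with saponin/Triton-X containing SYBR Green and read by fluorescence.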
Numbers stand for hits; i = inactive; [ ] = remark or other dose. The sample as a whole holds a higher share of hits than the screen did.

SMILES | Pf Dd2 growth
COc1ccc(CN2CC(Oc3ccccc3C(=O)NC3CC3)C2)cc1OC | i
COc1ccc(NC(=O)c2ccco2)cc1NC(=O)COc1ccc(Cl)cc1C | i
O=C(NCC(c1cccnc1)N1CCCCC1)c1cn2c(n1)CNCC2 (stereo not given) | i
C[C@@H](NCc1ccc(F)cc1)c1onc(-c2ccc(Cl)cc2)c1C(=O)O | i
Cc1ccc(C2=NC3(CCN(C(=O)c4sccc4C)CC3)ON2)cc1 | i
Cc1oc(C(O)c2ccccc2)nc1C(=O)Nc1ccc2c(c1)NC(=O)CO2 (stereo not given) | 10µM
CCn1ncc(CN(C)C(=O)CC2C(=O)NCCN2C(C)C)c1C (stereo not given) | i
O=C(c1cccc(N2CCCC2=O)c1)N1CCCC(O)(CN2CCCC2)C1 (stereo not given) | i
COc1ccc(Nc2cc3c(cn2)CN(C)CCN3C)cc1OC | i
O=C(C1CCOCC1)N1CCC(Oc2cccc(F)c2)C1 (stereo not given) | i
Cc1ccc2c(CC(=O)N3CCOc4ccc(CN5CCOCC5)cc4C3)cc(=O)oc2c1 | i
CCN(Cc1cc(C)[nH]n1)CC1CCCN(CCc2cccc(OC)c2)C1 (stereo not given) | i
CCOCCN1C(=O)COC[C@@H]1[C@H](O)c1ccc(NC(=O)COC)cc1 | i
O=C1c2c(nc(CNCc3cnccn3)n2Cc2ccccc2)NCCN1Cc1cccc(Cl)c1 | 2.2µM
CN1CCC2(Cc3ccccc3CN([S+](C)(=O)[O-])C2)C1 (stereo not given) | i
O=C(/C=C/c1ccccc1)Nc1nc2n(n1)C(c1ccc(F)cc1)C=C(c1ccccc1)N2 (stereo not given) | 10µM
Cc1ccc(-c2nc3cccc(C)n3c2Nc2ccc3c(c2)OCO3)o1 | i
Cc1ccc(NC(=O)N2CCC(CCNC(=O)C3CCC3)CC2)cc1F | i
NC(=O)c1ccc(CC2CCN(C(=O)C3CC=CC3)CC2)cc1 | i
CCc1cc(=O)n(CC(=O)Nc2ccc(C(C)C)cc2)c(N2CCOCC2)n1 | i
Cc1noc(-c2nc(-c3ccc(OC(C)C)cc3)no2)n1 | i
CC(C)NC(=O)N1CCC2(CC1)CC(C(=O)N1CCOCC1)N(C)C2 (stereo not given) | i
COc1ccc(C(=O)N[C@H]2C[C@@H](Cc3cc(CN(C)C)on3)C2(C)C)cc1 | i
C1=C(c2cc(-c3ccncc3)cn3cncc23)CCOC1 | i
Cc1ccc2nc3n(c2c1)[C@@H](CNCc1ccc(C#N)cc1)COC3 | i
SMILES | Pf Dd2 growth
COc1ccc(CN2C[C@@H](CO)[C@H](c3ccccn3)C2)cc1C | i
CCOc1ccc(CNCc2c(C(=O)O)n(Cc3ccc(OC)cc3)c3ccccc23)cc1 | 10µM
CC(C)NC(=O)NC[C@H]1OC[C@@H](NCc2ncc[nH]2)[C@@H]1O | i
CN(CCN1CCCCCC1)C(=O)c1cc(COc2ccccc2)[nH]n1 | 7.9µM
COc1ccc(-c2nc(C(C)C)nc3c2CN([S+](=O)([O-])c2cccc(C(F)(F)F)c2)CC3)cc1 | i
O=c1cc(CN2CCCCC2c2ccccn2)[nH]c2ccc(F)cc12 (stereo not given) | i
Cc1ccc(NC(=O)N2CCc3c(c4ccccc4n3C)C2)cc1 | i
O=C(NC1CCCCC1)N1Cc2[nH]cnc2C[C@H]1c1nc(-c2ccncc2)no1 | 13µM
CCOC(=O)c1sc(NC(=O)C2c3ccccc3Oc3ccccc32)c(C#N)c1C | i
CCCc1nnc(C[C@@H]2C[C@@H](C(C)C)[C@H](CN3CC[C@H](NC(C)=O)C3)C=C2C)o1 | 5.01µM
O=C(Cc1c[nH]c2ncc(-c3cccc(OC(F)(F)F)c3)cc12)NCc1cccnc1 | 4µM
COc1cc2cc(CN3CCC(N(C)C)C3)c(-c3cccc(Cl)c3)nc2cc1OC (stereo not given) | 7.9µM
CN(CC1CCOCC1)C(=O)C1CCC1 | i
COc1ccccc1CCC(=O)N1CCC(Cc2nncn2C)CC1 | i
Nc1c(C(=O)Nc2cccc(C(F)(F)F)c2)c2ccccn2c1C(=O)c1ccccc1 | i
CCOc1ccc2c(c1)c(=O)c(C(=O)c1ccccc1)cn2Cc1ccccc1 | i
COc1ccc(NC(=O)Cn2cc(C(=O)C3CCCCC3)c3ccccc32)cc1 | i
CCOc1ccccc1C(=O)N1CCCN(C(=O)C2CC2)c2ccccc21 | i
COC(=O)N1CCC2(C1)N=C(c1ccccn1)C(=O)N2 (stereo not given) | i
COc1ccc(OC)c(CCNC(=O)c2c(C)oc3ncn(C)c(=O)c23)c1 | i
N[C@H]1c2ccccc2C[C@@H]1NC(=O)COc1ccc(Cl)cc1Cl | i
Cc1ccc(=O)n(CC(=O)N[C@H]2CN(S(C)(=O)=O)C[C@@H]2C(C)C)n1 | i
O=C(NCCc1ccc(Cl)cc1)c1nc(-c2ccc(F)cc2)c2ccccn12 | i
COc1ncccc1-c1cnc2[nH]cc(CC(=O)Nc3ccncc3)c2c1 | i
CC(=O)N[C@H]1C[C@@H](Cc2cc(CN(C)c3ccccc3)on2)C1(C)C | i
SMILES | Pf Dd2 growth
CC1CCCN(CCCNC(=O)c2ccc3c(c2)N(Cc2ccc(Cl)cc2)C(=O)c2ccccc2S3(=O)=O)C1 (stereo not given) | i
O=C(c1ccc2c(c1)N(Cc1ccc(Cl)cc1)C(=O)c1ccccc1S2(=O)=O)N1CCN(Cc2ccccc2)CC1 | i
Cc1cc(C)c(NC(=O)CSc2nncn3c2cc2oc(C)cc23)c(C)c1 | i[5.79 µM]
Cc1cc(N2CCC(NCc3nc[nH]c3C)CC2)nc(-c2ccccc2O)n1 | 10µM
O=C(O)c1ccc(NCc2nc3c(n2Cc2ccccc2)C(=O)N(Cc2cccc(Cl)c2)CCN3)cc1 | i
CCc1ccc(CNC(=O)c2ccc3c(c2)c(C)c(C)n3Cc2ccccc2)cc1 | i
CCOC(=O)c1c(NC(=O)CS(=O)(=O)c2ccc(C)cc2)sc2c1CCCCC2 | i
O=C(N1CCOCC1)N1CCN(C2CCNCC2)C(=O)C1 | i
COc1cccc(CC(=O)N2CCC3(CC2)CC(Cc2nc(-c4cccnc4)no2)CCO3)c1 (stereo not given) | 8.9µM
OCCC1CN(Cc2cnn(-c3ccccc3)c2)CCN1Cc1cccs1 (stereo not given) | i
CN(C)[C@@H]1CN(C(=O)C2CC2)CC[C@@H]1CO | i
CCOc1ccccc1NC(=O)N1CCC(C(=O)N2CCCCCCNC(=O)CC2)CC1 | i
COC(=O)c1scc(-c2ccc(C)cc2)c1S(=O)(=O)N1CCN(c2ccccc2F)CC1 | 11µM
COc1cccc(CN2CCc3c(cc(C(=O)Nc4ccccc4)n3C)C2)c1 | 1.12µM
Cc1nc2c(-c3ccccc3)c(C)[nH]n2c(=O)c1Cc1ccc(Br)cc1 | 7.9µM
Cn1cccc1CN1CCn2c(nnc2-c2cccnc2)C1 | i
CCCSC1=NC2(CCN(C(=O)NC3CCCCC3)CC2)N=C1c1ccc(OC)cc1 | 11.2µM
Cn1c(CN2CCCCC2)nc2cc(NC(=O)c3cccc(Br)c3)ccc21 | i
O=C(c1cc(COc2cccc(F)c2)[nH]n1)N1CCC(N2CCSCC2)CC1 | i
COc1ccccc1-c1cc(NCc2cnccn2)c2onc(C)c2n1 | i
CN1CC(=O)N(c2ccccc2F)Cc2c(NCc3ccccc3)ncnc21 | i
